This is an account of results in article PMC7862700, “An all-to-all approach to the identification of sequence-specific readers for epigenetic DNA modifications on cytosine”.

Common to all, as to test: DAPPL (digital affinity profiling via proximity ligation, sequencing); 10 mM Tris-HCl pH 7.5, 50 mM NaCl, 1 mM DTT, 4% glycerol, room temperature, 30 min; GST-TFs on glutathione beads, 16-mer random dsDNA library, 0.1% formaldehyde crosslink after washing; high values mean tight binding
The target in test [1] is T1, FLI1 (Homo sapiens, UniProt Q01543 1-452).
T1 sequence: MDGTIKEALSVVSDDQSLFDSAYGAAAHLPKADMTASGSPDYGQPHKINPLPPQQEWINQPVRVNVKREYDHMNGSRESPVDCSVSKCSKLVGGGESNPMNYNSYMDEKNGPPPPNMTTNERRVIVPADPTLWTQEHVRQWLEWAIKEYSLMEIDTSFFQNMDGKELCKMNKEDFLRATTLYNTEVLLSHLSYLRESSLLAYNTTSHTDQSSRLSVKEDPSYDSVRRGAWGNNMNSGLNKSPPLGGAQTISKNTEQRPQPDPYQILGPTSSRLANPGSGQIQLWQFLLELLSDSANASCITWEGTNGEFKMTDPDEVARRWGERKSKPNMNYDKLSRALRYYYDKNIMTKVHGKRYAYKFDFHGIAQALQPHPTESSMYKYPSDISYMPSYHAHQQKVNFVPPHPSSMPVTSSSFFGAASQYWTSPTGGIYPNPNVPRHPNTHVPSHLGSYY
To be noted: protein: recombinant; tags: N-terminal GST; dsDNA, one strand shown. A digest of the protocol: (§1)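 Beads coated with glutathione captured GST-fused human transcription factors that had been expressed in yeast, and the factors were then given DNA barcodes and pooled with a tag-only sample. The pools were incubated with 200 nmole of a random double-stranded 16-mer DNA library in Tris/NaCl/DTT/glycerol buffer for 30 min at room temperature, washed, crosslinked with 0.1% formaldehyde and proximity-ligated with BsaI/T4 ligase at 37 °C for 1 h. PCR amplification and Illumina NextSeq500 sequencing came last. Binding signal is each hexamer's read frequency for a factor divided by its frequency for the tag-only sample.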

For test [2], the target named is T2, ELK1 (Homo sapiens, UniProt P19419 1-428).
T2 sequence: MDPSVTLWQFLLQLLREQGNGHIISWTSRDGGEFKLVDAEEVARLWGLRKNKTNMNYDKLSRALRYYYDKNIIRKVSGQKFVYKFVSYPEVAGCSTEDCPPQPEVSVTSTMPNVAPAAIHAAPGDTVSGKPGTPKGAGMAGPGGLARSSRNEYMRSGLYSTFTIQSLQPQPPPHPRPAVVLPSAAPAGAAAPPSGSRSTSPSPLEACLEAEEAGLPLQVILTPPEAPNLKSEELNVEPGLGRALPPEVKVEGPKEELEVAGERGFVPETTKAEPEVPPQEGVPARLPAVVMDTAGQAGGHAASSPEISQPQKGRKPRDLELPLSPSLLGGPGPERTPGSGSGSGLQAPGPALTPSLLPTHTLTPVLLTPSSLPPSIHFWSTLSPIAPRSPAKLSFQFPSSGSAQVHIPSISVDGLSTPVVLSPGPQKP
The settings on record: protein: recombinant; tags: N-terminal GST; dsDNA, one strand shown. The gist of the method: as §1

Test [3] concerns the target T3, GABPA (Homo sapiens, UniProt Q06546 1-454).
T3 sequence: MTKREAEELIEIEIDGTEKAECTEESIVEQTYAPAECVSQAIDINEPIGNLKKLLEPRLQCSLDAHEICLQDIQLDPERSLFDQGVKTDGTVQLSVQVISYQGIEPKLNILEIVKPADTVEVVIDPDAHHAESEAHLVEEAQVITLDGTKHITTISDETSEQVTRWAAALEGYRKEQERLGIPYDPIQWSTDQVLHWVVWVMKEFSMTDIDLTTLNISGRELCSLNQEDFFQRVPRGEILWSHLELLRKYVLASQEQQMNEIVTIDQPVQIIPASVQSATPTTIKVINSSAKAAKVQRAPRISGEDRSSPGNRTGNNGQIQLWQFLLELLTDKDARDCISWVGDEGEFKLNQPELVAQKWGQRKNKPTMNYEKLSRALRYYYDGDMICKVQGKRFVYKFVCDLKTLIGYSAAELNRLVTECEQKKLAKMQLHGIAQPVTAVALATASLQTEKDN
To be noted: protein: recombinant; tags: N-terminal GST; dsDNA, one strand shown. A digest of the protocol:
as §1

Test [4] has as its target T4, ERG (Homo sapiens, UniProt P11308 1-479).
T4 sequence: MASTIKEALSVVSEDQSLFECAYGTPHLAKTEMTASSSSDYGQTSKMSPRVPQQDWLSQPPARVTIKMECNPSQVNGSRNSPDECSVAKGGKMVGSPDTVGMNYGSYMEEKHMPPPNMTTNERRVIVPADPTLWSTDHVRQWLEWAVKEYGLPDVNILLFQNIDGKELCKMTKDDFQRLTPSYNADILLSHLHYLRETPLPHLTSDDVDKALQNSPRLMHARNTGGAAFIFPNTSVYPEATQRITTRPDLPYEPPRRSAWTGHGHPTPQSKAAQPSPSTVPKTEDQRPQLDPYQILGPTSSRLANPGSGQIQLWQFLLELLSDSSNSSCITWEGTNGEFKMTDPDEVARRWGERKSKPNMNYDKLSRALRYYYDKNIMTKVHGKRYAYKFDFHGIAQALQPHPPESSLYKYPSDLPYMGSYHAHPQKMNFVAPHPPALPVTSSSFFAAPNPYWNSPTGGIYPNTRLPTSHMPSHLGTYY
To be noted: protein: recombinant; tags: N-terminal GST; dsDNA, one strand shown. The gist of the method:
as §1

In test [5] the target is ELF1 (Homo sapiens, UniProt P32519 1-619). The settings on record: protein: recombinant; tags: N-terminal GST; dsDNA, one strand shown. The gist of the method:
as §1

Test [6] addresses T5, EHF (Homo sapiens, UniProt Q9NZC4 1-300).
T5 sequence: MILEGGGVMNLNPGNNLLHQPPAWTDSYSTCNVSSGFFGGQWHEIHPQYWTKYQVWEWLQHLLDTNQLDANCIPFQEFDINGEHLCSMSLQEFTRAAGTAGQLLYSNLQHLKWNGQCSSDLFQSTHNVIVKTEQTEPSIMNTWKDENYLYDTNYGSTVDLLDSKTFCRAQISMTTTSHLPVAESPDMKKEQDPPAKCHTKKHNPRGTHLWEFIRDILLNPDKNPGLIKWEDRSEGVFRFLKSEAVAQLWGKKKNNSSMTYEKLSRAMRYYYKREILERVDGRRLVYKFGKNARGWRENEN
To be noted: protein: recombinant; tags: N-terminal GST; dsDNA, one strand shown. A digest of the protocol: as §1

Test [7] addresses SPI1 (Homo sapiens, UniProt P17947 1-270). The settings on record: protein: recombinant; tags: N-terminal GST; dsDNA, one strand shown. A digest of the protocol: as §1
For test [8], the target named is SPIB (Homo sapiens, UniProt Q01892 1-262). The settings on record: protein: recombinant; tags: N-terminal GST; dsDNA, one strand shown. The gist of the method:
as §1

In test [9] the target is T6, ELK3 (Homo sapiens, UniProt P41970 1-407).
T6 sequence: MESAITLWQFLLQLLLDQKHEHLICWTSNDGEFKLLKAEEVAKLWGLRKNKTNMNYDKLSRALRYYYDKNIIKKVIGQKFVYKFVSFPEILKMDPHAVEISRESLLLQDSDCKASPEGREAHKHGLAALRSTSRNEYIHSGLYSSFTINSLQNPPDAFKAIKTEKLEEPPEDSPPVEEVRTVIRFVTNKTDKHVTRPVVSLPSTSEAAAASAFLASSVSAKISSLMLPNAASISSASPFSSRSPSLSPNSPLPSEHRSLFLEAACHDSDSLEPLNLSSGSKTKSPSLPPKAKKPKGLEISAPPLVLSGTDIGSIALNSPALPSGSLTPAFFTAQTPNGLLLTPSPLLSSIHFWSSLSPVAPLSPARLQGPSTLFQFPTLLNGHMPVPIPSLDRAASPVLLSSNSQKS
To be noted: protein: recombinant; tags: N-terminal GST; dsDNA, one strand shown. A digest of the protocol: as §1

In test [10] the target is T7, FEV (Homo sapiens, UniProt Q99581 1-238).
T7 sequence: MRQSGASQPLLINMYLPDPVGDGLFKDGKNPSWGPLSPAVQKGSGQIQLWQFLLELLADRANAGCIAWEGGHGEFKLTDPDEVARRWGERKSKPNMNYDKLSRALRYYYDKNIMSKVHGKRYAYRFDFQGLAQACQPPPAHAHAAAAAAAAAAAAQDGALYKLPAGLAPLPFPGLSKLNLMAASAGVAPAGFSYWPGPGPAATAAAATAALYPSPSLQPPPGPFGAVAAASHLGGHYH
The settings on record: protein: recombinant; tags: N-terminal GST; dsDNA, one strand shown. A digest of the protocol:
as §1

For test [11], the target named is ETV5 (Homo sapiens, UniProt P41161 1-510). To be noted: protein: recombinant; tags: N-terminal GST; dsDNA, one strand shown. The gist of the method: as §1
Chain of ETV5 (P41161 whole entry): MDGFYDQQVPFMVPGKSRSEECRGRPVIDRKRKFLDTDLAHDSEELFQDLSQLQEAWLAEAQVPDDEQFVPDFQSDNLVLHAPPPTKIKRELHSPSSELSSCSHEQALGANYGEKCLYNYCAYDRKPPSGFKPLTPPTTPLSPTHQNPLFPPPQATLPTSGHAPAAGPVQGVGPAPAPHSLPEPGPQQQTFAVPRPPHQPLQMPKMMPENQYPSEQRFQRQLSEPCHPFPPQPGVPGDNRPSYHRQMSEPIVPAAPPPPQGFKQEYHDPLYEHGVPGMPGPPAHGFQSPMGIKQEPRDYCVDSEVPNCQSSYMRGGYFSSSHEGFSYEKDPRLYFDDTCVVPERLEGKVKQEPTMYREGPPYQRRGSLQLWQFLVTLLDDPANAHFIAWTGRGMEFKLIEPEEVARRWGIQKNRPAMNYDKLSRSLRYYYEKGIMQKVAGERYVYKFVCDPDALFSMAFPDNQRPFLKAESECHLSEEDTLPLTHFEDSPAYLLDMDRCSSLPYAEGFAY
Test [12] concerns the target HSF1 (Homo sapiens, UniProt Q00613 1-529). The settings on record: protein: recombinant; tags: N-terminal GST; chain copies: 3; dsDNA, one strand shown. The gist of the method:
as §1

The target of test [13] is T8, SPIC (Homo sapiens, UniProt Q8N5J4 1-248).
T8 sequence: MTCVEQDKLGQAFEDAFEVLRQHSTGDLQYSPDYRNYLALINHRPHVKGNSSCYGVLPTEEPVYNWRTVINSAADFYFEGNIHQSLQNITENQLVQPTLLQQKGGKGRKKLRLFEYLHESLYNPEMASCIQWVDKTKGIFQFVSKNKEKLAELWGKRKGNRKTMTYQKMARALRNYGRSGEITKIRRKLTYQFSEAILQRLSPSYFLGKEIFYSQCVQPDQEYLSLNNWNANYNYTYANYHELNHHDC
The settings on record: protein: recombinant; tags: N-terminal GST; dsDNA, one strand shown. A digest of the protocol: as §1

In test [14] the target is ELF4 (Homo sapiens, UniProt Q99607 1-663). The settings on record: protein: recombinant; tags: N-terminal GST; dsDNA, one strand shown. A digest of the protocol: as §1
Chain of ELF4 (Q99607 whole entry): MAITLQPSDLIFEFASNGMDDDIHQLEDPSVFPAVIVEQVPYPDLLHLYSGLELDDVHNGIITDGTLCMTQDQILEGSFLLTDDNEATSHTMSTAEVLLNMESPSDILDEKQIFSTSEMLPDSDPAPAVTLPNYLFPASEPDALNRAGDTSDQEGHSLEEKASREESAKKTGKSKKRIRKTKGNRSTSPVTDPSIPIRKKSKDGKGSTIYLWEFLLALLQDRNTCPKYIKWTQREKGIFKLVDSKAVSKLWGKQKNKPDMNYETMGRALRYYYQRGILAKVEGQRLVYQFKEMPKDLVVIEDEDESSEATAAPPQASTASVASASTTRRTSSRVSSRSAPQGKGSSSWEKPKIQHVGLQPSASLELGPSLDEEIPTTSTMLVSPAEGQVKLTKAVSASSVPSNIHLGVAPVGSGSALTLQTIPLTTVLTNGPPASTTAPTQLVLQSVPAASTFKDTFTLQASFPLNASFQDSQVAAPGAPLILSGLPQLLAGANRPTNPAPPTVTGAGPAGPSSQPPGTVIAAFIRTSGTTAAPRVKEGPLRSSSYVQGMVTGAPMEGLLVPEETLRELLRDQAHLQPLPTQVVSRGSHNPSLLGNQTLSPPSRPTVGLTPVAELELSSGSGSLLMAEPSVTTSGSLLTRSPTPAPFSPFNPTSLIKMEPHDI
Test [15] concerns the target T9, ELK4 (Homo sapiens, UniProt P28324-2 1-405).
T9 sequence: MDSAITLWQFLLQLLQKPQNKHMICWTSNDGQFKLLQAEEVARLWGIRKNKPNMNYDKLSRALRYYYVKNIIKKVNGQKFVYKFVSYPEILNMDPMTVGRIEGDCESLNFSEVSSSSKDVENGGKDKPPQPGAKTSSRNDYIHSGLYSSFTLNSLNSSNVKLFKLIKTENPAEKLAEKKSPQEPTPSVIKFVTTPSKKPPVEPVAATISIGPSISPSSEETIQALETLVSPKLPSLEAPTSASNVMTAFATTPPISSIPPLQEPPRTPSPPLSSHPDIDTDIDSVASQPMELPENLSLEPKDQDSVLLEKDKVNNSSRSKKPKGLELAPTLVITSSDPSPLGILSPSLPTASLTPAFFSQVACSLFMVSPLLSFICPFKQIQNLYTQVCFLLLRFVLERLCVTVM
To be noted: protein: recombinant; tags: N-terminal GST; dsDNA, one strand shown. The gist of the method:
as §1

For test [16], the target named is T10, ETV2 (Homo sapiens, UniProt O00321 1-342).
T10 sequence: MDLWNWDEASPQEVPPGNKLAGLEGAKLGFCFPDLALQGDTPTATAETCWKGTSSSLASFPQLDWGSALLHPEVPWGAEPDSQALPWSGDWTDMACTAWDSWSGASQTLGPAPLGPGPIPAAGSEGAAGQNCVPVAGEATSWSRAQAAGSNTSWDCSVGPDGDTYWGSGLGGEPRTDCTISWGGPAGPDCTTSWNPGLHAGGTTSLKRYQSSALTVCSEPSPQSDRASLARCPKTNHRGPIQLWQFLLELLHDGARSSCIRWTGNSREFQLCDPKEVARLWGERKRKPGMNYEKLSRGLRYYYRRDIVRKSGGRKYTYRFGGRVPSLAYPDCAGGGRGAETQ
To be noted: protein: recombinant; tags: N-terminal GST; dsDNA, one strand shown. The gist of the method: as §1

For test [17], the target named is T11, ELF3 (Homo sapiens, UniProt P78545 1-371).
T11 sequence: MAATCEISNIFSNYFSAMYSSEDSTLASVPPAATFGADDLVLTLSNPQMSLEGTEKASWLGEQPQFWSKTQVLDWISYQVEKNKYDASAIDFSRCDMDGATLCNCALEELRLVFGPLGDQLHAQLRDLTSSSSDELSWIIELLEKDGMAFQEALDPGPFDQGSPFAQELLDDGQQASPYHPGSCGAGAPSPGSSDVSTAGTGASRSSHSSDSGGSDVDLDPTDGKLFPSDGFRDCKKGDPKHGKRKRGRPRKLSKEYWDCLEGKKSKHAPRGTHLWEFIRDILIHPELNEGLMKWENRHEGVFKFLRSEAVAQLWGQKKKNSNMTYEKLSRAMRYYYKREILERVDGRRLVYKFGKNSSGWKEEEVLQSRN
The settings on record: protein: recombinant; tags: N-terminal GST; dsDNA, one strand shown. A digest of the protocol:
as §1

In test [18] the target is CRX (Homo sapiens, UniProt O43186 1-299). The settings on record: protein: recombinant; tags: N-terminal GST; dsDNA, one strand shown. The gist of the method: as §1
Chain of CRX (O43186 whole entry): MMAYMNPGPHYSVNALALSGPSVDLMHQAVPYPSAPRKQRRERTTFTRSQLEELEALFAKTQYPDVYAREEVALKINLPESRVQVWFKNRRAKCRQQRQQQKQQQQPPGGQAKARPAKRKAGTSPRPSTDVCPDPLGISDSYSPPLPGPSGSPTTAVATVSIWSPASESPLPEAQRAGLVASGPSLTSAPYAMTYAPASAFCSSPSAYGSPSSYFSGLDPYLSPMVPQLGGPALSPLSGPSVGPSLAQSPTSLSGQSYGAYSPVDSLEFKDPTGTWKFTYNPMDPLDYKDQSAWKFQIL
In test [19] the target is ETV1 (Homo sapiens, UniProt P50549 1-477). To be noted: protein: recombinant; tags: N-terminal GST; dsDNA, one strand shown. A digest of the protocol: as §1
Chain of ETV1 (P50549 whole entry): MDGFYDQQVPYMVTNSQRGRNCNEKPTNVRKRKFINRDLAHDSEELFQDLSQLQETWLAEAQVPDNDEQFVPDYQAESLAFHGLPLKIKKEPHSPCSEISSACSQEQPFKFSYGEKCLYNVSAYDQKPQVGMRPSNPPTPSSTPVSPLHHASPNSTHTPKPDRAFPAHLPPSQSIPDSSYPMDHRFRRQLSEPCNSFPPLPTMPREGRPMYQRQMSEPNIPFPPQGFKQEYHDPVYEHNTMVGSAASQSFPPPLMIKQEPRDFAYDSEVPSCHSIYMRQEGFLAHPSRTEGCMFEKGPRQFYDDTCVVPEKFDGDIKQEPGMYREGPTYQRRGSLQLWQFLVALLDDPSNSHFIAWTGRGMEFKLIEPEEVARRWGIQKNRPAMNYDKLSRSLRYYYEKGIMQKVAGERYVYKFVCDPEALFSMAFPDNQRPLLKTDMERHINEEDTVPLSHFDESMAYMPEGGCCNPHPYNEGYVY

Chain of ELF1 (P32519 whole entry): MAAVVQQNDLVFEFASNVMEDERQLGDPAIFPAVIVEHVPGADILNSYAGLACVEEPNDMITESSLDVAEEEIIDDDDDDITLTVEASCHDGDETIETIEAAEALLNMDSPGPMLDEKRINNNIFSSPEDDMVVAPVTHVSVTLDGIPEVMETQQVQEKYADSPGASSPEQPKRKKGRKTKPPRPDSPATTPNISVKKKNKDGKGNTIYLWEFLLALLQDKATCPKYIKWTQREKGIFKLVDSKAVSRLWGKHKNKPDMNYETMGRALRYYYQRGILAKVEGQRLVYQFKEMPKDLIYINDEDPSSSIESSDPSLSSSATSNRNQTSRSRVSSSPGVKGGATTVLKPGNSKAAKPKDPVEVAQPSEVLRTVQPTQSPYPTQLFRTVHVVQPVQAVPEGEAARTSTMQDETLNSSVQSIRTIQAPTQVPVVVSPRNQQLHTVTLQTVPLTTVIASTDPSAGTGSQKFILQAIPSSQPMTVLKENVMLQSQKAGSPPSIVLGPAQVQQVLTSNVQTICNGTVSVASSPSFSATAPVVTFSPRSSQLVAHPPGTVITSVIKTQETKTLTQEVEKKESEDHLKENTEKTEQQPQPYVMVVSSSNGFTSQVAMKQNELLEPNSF
Chain of HSF1 (Q00613 whole entry): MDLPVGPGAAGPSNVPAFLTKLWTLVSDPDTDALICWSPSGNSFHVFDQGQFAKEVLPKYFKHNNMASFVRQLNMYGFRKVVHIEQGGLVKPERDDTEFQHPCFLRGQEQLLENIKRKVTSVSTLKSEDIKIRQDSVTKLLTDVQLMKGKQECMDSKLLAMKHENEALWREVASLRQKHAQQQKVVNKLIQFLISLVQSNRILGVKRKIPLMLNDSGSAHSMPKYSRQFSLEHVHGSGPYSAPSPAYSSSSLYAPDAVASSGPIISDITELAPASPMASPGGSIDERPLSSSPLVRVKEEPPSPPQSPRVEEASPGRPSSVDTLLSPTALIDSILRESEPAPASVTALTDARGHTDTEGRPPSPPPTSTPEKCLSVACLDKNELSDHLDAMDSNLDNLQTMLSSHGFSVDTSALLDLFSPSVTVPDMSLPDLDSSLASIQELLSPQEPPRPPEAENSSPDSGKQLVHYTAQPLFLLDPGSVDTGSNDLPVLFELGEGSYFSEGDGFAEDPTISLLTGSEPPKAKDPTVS
Chain of SPIB (Q01892 whole entry): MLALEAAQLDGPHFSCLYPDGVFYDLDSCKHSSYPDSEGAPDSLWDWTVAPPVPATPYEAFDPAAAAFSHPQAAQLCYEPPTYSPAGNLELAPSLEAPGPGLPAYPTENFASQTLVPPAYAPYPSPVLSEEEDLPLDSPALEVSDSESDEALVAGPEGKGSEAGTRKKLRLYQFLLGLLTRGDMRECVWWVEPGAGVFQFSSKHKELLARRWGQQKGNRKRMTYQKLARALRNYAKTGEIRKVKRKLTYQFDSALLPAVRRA

For the sequence ATTGCC, the binding signal in test [1] is 1.28 fold enrichment (6-mer frequency, TF over GST control); in test [2], 1.27 fold enrichment (6-mer frequency, TF over GST control); in test [3], 1.28 fold enrichment (6-mer frequency, TF over GST control); in test [4], 1.14 fold enrichment (6-mer frequency, TF over GST control); in test [5], 1.21 fold enrichment (6-mer frequency, TF over GST control); in [6], 1.24 fold enrichment (6-mer frequency, TF over GST control). Besides, the binding signal was 1.15 fold enrichment (6-mer frequency, TF over GST control) in test [7]; 1.26 fold enrichment (6-mer frequency, TF over GST control) in test [8]; 1.15 fold enrichment (6-mer frequency, TF over GST control) in test [9]; 1.25 fold enrichment (6-mer frequency, TF over GST control) in test [10]; 1.28 fold enrichment (6-mer frequency, TF over GST control) in [11]; 1.09 fold enrichment (6-mer frequency, TF over GST control) in test [12]. The binding signal was 1.29 fold enrichment (6-mer frequency, TF over GST control) in test [13]; 1.3 fold enrichment (6-mer frequency, TF over GST control) in test [14]; 1.14 fold enrichment (6-mer frequency, TF over GST control) in test [15]; 1.12 fold enrichment (6-mer frequency, TF over GST control) in test [16]; 1.24 fold enrichment (6-mer frequency, TF over GST control) in test [17]; 1.09 fold enrichment (6-mer frequency, TF over GST control) in [18]. The binding signal in [19] was 1.2 fold enrichment (6-mer frequency, TF over GST control).
